Only a selection was taken, and hits are over-represented in it overall.
KDM5B inh = blocks human KDM5B histone demethylase activity; Q9UGL1; KDM5B demethylase, FDH-coupled NADH fluorescence (FDH is formaldehyde dehydrogenase); Potency, µM (highest dose often 57.7 µM), usual class: inhibitors; actives 2.6% (n = 220,000); active = well fitted inhibition curve with a large enough effect; note: 0% is about no effect; nearly all actives have a fitted effect of over 70% in size
Target sequence (Q9UGL1 whole entry, looked up): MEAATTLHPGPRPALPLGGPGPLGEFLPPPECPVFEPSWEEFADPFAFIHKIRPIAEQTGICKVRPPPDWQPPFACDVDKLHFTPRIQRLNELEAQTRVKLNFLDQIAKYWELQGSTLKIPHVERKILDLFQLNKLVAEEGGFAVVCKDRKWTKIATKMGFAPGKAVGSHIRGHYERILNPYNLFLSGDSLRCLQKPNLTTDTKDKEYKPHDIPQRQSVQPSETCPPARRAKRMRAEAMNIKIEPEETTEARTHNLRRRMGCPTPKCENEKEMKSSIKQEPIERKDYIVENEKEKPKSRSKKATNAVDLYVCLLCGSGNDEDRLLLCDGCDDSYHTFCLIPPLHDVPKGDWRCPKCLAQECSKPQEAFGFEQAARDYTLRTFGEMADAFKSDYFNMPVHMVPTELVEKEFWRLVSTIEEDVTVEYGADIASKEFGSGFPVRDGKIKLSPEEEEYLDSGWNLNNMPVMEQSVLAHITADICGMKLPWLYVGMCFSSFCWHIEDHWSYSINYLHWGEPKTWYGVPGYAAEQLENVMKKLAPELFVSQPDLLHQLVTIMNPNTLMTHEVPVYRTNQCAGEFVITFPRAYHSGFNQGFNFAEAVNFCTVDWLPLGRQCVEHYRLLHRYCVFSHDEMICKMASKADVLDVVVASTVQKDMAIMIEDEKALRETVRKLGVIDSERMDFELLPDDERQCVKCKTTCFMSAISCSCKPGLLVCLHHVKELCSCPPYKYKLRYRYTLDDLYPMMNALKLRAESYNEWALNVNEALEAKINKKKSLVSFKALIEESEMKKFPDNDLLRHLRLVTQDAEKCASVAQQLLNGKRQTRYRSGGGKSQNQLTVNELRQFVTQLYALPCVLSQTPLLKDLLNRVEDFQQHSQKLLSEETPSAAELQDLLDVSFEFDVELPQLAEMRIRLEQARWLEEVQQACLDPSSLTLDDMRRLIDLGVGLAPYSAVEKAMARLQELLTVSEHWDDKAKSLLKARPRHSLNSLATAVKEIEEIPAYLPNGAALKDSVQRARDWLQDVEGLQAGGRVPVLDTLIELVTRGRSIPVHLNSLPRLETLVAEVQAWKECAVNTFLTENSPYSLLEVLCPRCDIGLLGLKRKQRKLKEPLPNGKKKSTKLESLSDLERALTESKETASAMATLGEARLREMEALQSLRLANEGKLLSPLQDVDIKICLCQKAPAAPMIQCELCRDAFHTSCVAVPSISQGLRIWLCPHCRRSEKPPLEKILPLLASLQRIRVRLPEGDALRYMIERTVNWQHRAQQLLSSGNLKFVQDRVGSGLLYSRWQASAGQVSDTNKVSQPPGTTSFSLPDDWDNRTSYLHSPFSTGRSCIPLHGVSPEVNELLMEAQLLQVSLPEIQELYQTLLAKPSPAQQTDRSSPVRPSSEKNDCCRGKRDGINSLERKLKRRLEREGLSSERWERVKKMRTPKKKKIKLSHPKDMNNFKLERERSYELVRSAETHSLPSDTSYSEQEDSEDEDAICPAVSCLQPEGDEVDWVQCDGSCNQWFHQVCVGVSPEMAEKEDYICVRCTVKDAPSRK
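Measured: NADH fluorescence change, 30 min, RT. System: KDM5BΔAP 200 nM final, H3K4me3 peptide, α-KG, Fe(II), ascorbate, NAD⁺ plus FDH, pH 7.5 HEPES. Compounds: titrated, 10 min pre-incubation with enzyme.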
Numbers without * were called inactive; i = inactive; ! = not active in a repeat. Potency is the fitted concentration of half-maximal effect.

SMILES	KDM5B inh
COc1ccc(CN2CCNc3cc(Nc4ccccc4)ncc3C2)cc1O	28.2µM*
COc1ccc(-c2nnc(SCC(=O)N3CCC(c4ccccc4)=N3)o2)cc1	i
Cc1cccc(NCc2ccccc2)c1	i
CCN(CC)Cc1nc(C2(O)CCN(C(C)=O)CC2)cs1	i
CC(=O)N1CCCN(Cc2nc(-c3cccc(Oc4ccccc4)c3)oc2C)CC1	i
CNC(=O)[C@@H]1CN(C(=O)c2ccc3[nH]ccc3c2)C[C@H]1COC	i
CC(C)C(=O)Nc1c(C(=O)N2CCN(c3ccccc3F)CC2)oc2ccccc12	i
CCOc1ccc(NC(=O)CN2CCN(CC(=O)Nc3ccc(N(C)C)cc3)CC2)cc1	i
COc1ccccc1-n1cnnc1SCC(=O)c1ccc2c(c1)CCC2	i
O=C(COC(=O)C(Cc1c[nH]c2ccccc12)NC(=O)c1ccc(Br)cc1)c1ccc(Cl)cc1 (stereo not given)	i
COc1ccc(-c2noc([C@@H]3CCCN3C(=O)Cc3ccc(C)cc3)n2)cc1OC	31.6µM*
CCOC(=O)C(=O)Nc1cccc(OC)c1	i
Cc1cn2nc(C(=O)NCc3ccccn3)cc2c(N2CCCC2)n1	i
Cc1cccn2c3c(c(=O)nc12)C(c1cccc(F)c1)CC(=O)N3 (stereo not given)	i
COc1cc(C)ccc1OCC(=O)c1ccc2c(c1)N(CC(=O)N1CCCC1)C(=O)CO2	i
CC1(c2cccnc2)N(CC2CC2)C(=O)OC12CCN(C(=O)c1ccc(Oc3ccccc3)cc1)CC2 (stereo not given)	i
CCn1ncc(CN2CCCC(C(=O)N3CCN(c4ccccn4)CC3)CCNC(=O)CC2)c1C (stereo not given)	25.1µM*
Cc1cc(C)cc(NC(=O)Cn2ccn3nc4c(c3c2=O)CCCC4)c1	35.5µM*
CN1C[C@@H](NC(=O)c2ccco2)C[C@H]1c1nc(-c2cccnc2)no1	i
Cc1ccc2c(CSc3nncn3C)cc(=O)oc2c1	i
O=C(NC1CC1)c1cc(Br)cn2ccnc12	39.8µM*
Cc1ccc(C2Cn3nnc(C(=O)N4CCC(C(=O)NCCN(C)C)CC4)c3CO2)cc1 (stereo not given)	i
CCOc1ccc(-n2c(=O)c3c4c(sc3n(CC(=O)Nc3cccc(C(F)(F)F)c3)c2=O)CCCCC4)cc1	i
O=C(NCC1(c2ccccc2)CC1)c1cccc(S(=O)(=O)N2CCCCC2)c1	i
COc1ccccc1NC(=O)c1cnc(Nc2ccc(C)c(Cl)c2)c2ccccc12	i
SMILES	KDM5B inh
O=S(=O)(c1ccccc1Cl)N1CC(c2nc(Cc3ccccc3)no2)C1	i
CCCN(CCC)c1ccc(NS(=O)(=O)c2cccs2)cc1C(=O)O	i
CCOc1ccc(NC(=O)c2cnc3ccccn3c2=O)cc1	i
COC1CCOC2(CCN(C(=O)c3ccco3)CC2)C1 (stereo not given)	i
CC(C)CCN1CCOc2cc(C(=O)NCc3ccccc3)ccc2C1	i
CCC(O)c1cc2n(n1)CCN(C(=O)CCc1cn3ccccc3n1)C2 (stereo not given)	11.2µM*
Cc1ccc(Cc2ccccc2C(=O)N2CCOC(C(F)(F)F)C2)cc1 (stereo not given)	i
Cc1ccccc1CC(=O)N1CCC[C@H]1c1nc(-c2ccccc2)no1	i
O=C(Cn1cccc1-c1nc(-c2ccc(F)cc2)no1)NC1CCCC1	i
CC(C)CCN1CC(C(=O)NCCc2ccncc2)C2(CCOCC2)C1 (stereo not given)	i
CCOC(=O)C1CCCN(C(=O)CN2C(=O)COc3ccc(S(=O)(=O)N4CCCCC4)cc32)C1 (stereo not given)	i
COc1ccccc1-c1nc(-c2c(C)noc2C)cc2cc(CN(C)C)oc12	35.5µM*
Cc1ccc(-n2ncc(C(=O)N3CCc4ccccc4C3)c2C2CCN(C(=O)OC(C)(C)C)CC2)cc1C	i
COc1ccc2cc(C(=O)N(C)C3CCc4nn(C)c(=O)n4CC3)[nH]c2c1 (stereo not given)	i
O=c1n(-c2ccc(F)cc2F)nc2n1CCN([S+](=O)([O-])c1cccs1)C2	i
COc1ccc(OC)c(CN2CCC(Cc3ccccc3)CC2)c1	i
CCOC(=O)c1ccc(NCc2ccnc(N3CCOCC3)c2)nc1	i
O=C1NCCCCCN(C(=O)c2ccoc2)[C@@H]2C[C@@H](C(=O)N3CCc4ccccc4C3)C[C@H]12	i
FC(F)(F)c1cccc(N2CCN(Cc3ncc(-c4ccccc4)o3)CC2)c1	i
COc1cc2c(cc1OC)C(C[C@H]1CN(S(=O)(=O)c3ccc(Cl)cc3)CC[C@H]1CC(=O)O)=NCC2	28.2µM*
CN(Cc1cccnc1)C(=O)c1n[nH]c2c1CN(Cc1cccnc1)CC2	25.1µM*
Cc1ccc(CN2CC[C@@H]3[C@H]2C(=O)NC[C@H](CCC(=O)N2CCN(c4ccccn4)CC2)N3C)cc1	31.6µM*
COc1ccccc1Cn1c(-c2cccc(Cl)c2)nc(C)c(CCO)c1=O	i
Cc1ccc(C(=O)N2CC(F)(F)C[C@H]2c2nc(C3CC3)no2)nc1	i
O=[N+]([O-])c1cccc2ccc(/C=C/c3cccc(O)c3)nc12	i
O=C(C1CC1)N(C1CCOCC1)C1CCN(S(=O)(=O)c2ccc3c(c2)CCCC3)CC1	i
Cn1cnnc1SCC(=O)NC(=O)NCc1ccccc1	i
Cc1ccccc1-c1cc(O)c2c(c1)CN(C(=O)C1CCNCC1)CCO2	i

Compound activity (PubChem BioAssay)
